# Assay outcomes from PubChem.
# In the library only some 2.2% were active in any assay of this set; here they are far more common.
# Beta apoptosis – blocks beta cell apoptosis | INS-1E cytokine-induced death, ATP luminescence, 48 h; percent of positive-control rescue, neutral wells zero | protection from apoptosis, % (no concentration beside the values) | actives 0.8% (n = 300,000);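 active = Every replicate reaches about 75%, or at least half do and their mean reaches it too, limit read from the data; inconclusive = At least half of replicates reach the limit but their mean does not; inactive = Under half of replicates reach the limit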;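 also: 0% = cytokine-treated negative control wells and 100% = positive control rescue; higher means more ATP so stronger rescue from cytokine killing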
# PfHsp90 yeast 2 – growth inhibition of yeast expressing Plasmodium Hsp90; S. cerevisiae expressing PfHsp90, BacTiter-Glo ATP, 48 h; yeast lacking PDR1 and PDR3 efflux regulators; inhibition, % at 9.4 µM; AID 504621; actives 0.32% (n = 310,000);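 active = every replicate shows inhibition above about 80%, whatever the replicate mean, limit read from the data; inconclusive = mean inhibition reaches the set limit but some replicate falls short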;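 also: 0% = DMSO neutral controls and 100% = 20 µM radicicol positive controls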
# Shn3 3UTR inh – reduces Shn3 3'UTR luciferase signal in osteoblasts; Clone20 osteoblast Shn3 3'UTR firefly luciferase, 24 h; inhibition, % at 12.5 µM; actives 0.52% (n = 360,000);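 active = mean inhibition of at least 75% with every replicate also reaching 75%; inconclusive = mean inhibition at least 75% but some replicate below; inactive = mean inhibition below 75%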;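 also: 0% = median of neutral control wells and 100% = pilot-screen positive control compound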
# CSC inhib – blocks cancer stem cells; cancer stem cell-like cells viability, luminescence; inhibition, % at 7.5 µM; actives 1.1% (n = 300,000); AID 2717; in the data active = inhibition above about 75%; inconclusive = no clear call, values can overlap the other calls; tested in HMLE shEcad cells
# Calb FLC – C. albicans growth modulation with fluconazole; C. albicans CaCi-2 (fluconazole-resistant clinical isolate) + fluconazole, Alamar Blue growth, 48 h; growth inhibition, % (test concentration not listed); actives 0.57% (n = 300,000); AID 1979;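 active = growth inhibition above about 58% in most replicates, limit read from the data, passing the limit was not always enough; inconclusive = exactly half the replicates above a set limit; inactive = most replicates below a set limit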;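 also: all wells also contain fluconazole at 8 µg/ml as a sub-toxic cotreatment; 0% = median of DMSO wells and 100% = median of geldanamycin control wells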
# Active calls of the source: *; ? = inconclusive; / = no result given; + = active, no number.
SMILES,Beta apoptosis,PfHsp90 yeast 2,Shn3 3UTR inh,CSC inhib,Calb FLC
O=C(Cn1ncc(Cl)c(Cl)c1=O)N1CCN(S(=O)(=O)c2ccc3ccccc3c2)CC1,14,-26,10,102*,/
Cc1cc(C)c2sc(NNC(=O)c3ccc(S(=O)(=O)N4CCc5ccccc5C4)cc3)nc2c1,101*,43,96*,103*,8
O=C(NCCc1ccccc1)[C@@H]1CC=C[C@@H]2CCN(Cc3ccc(Cl)c(Cl)c3)C(=O)[C@@H]21,99*,-19,25,21,-2
CC(C)=CCc1c2c(c(O)c3c(=O)c4c(oc13)-c1cc(O)c(O)cc1OC4C=C(C)C)C=CC(C)(C)O2 (stereo not given),71,/,/,-10,89*
CCOC(=O)C1CCN(C(=O)c2ccc(C)o2)CC1,-4,10,2,-12,/
CCCn1c(NC(=O)c2ccc(Cl)c(S(=O)(=O)N3CCCC3)c2)nc2ccccc21,/,47,91*,38,?
O/N=C/c1cc(Br)ccc1OCc1ccc(F)cc1,-4,-28,-7,14,-17
Cc1cc(C)c2nc(NNC(=O)c3cc(=O)c4ccccc4o3)sc2c1,4,-69,-16,79*,-19
Cc1ccc2c(c1)[nH]c1c(N3CCN(Cc4ccccc4)CC3)ncnc12,113*,-10,72,13,30
Nc1nonc1C(=O)NCCNCc1ccccc1OCc1ccccc1F,3,/,41,/,-18
Cc1ccc(OC(C)C(=O)Nc2cccc(S(=O)(=O)N3CCCCCC3)c2)cc1 (stereo not given),/,/,17,/,/
COc1cc(/C=C(/C(=O)c2cccs2)c2nc3ccccc3[nH]2)cc(OC)c1O,23,-17,-15,77*,49
CC(C)c1ccc(NC(=O)c2csnn2)cc1,2,12,-97,5,7
Clc1ccc(Cl)c(OCCCCN2CCNCC2)c1,3,-5,-23,96*,-18
Cc1cccc(OC(=O)Cn2c(C(F)(F)F)nc3ccccc32)c1,-5,-24,-8,-5,3
CCOC(=O)c1c(C)[nH]c(C)c1S(=O)(=O)N1CCOCC1,-6,3,-6,-17,-8
CCOC(=O)c1c(NC(=O)c2nn(CC)cc2Br)sc(C)c1C,9,0,84*,16,11
O=C(CSC(=S)N1CCOCC1)Nc1nc(=O)c2ccccc2s1,3,/,/,16,52*
CCOC(=O)CN1CCC(c2cc(-c3ccc(Cl)cc3)n[nH]2)CC1,-3,27,15,4,-8
Oc1cccc2ccc(/C=C/c3ccccc3Br)nc12,39,98*,42,97*,?
CC(=O)Nc1nc(-c2ccc3ccccc3c2)cs1,8,-22,-74,-1,-7
CCN1/C(=C/c2sc(-c3ccccc3C)c[n+]2C)Sc2ccccc21,/,6,90*,/,106*
O=C(CCCN1C(=O)c2ccccc2C1=O)NCc1cccnc1,1,1,15,-7,14
O=c1cc(CN2CCN(Cc3ccccc3)CC2)c2ccc(O)c(O)c2o1,-3,-18,21,23,88*
CCCCCCCCn1ccc(=N)cc1,130*,3,/,25,1
CN1CCc2cc3c(c4c2[C@H]1[C@H](O)c1ccccc1-4)OCO3,72,-14,-45,15,95*
Cn1cc(/C=C/c2cc[n+](C)cc2)c2cc(F)ccc21,69,3,9,-8,?
O=C(NC1CC1(c1ccccc1)c1ccccc1)c1ccccc1 (stereo not given),/,-28,11,/,/
CC1CCN(c2nc(-c3cccnc3)nc3scc(-c4ccccc4)c23)CC1,9,-14,-6,95*,4
